Screens (PubChem BioAssay)
The list is not random: actives were taken first. Their share in the collection is about 1.3%.
proKLK7 act: activates the human kallikrein-7 zymogen | 370,000 tested, 0.9% active | activation, % at 7 µM | P49862 | purified proKLK7, EDANS-DABCYL substrate fluorescence; 100% is mature enzyme control, 0% vehicle;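 active means activation above the mean of all tested compounds plus 3 SD, computed per campaign excluding outliers beyond control limits, cut at about 13% in these data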
Target sequence (P49862 whole entry, looked up): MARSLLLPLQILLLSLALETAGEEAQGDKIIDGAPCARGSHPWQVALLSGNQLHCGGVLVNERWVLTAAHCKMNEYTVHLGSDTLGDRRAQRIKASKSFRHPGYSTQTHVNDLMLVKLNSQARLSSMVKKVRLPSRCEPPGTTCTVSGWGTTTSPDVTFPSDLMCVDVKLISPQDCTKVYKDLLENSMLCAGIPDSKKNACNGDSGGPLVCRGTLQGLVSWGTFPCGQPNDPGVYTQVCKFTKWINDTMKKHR
HIF act: HIF pathway transcriptional activation. 300,000 tested, 0.32% active. U2OS HRE-luciferase reporter, luminescence; normalized: DMSO 0%, desferrioxamine 100%. activation, % at 7.5 µM (by protocol);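 active means mean activation of at least 10% of the iron chelator positive control signal, with at least half of replicates also reaching 10%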
GC-A act: GC-A (human) enzyme activation | P16066 | HEK293 GC-A cells, cGMP TR-FRET, EC30 ANP; 0% at EC30 ANP, 100% saturating ANP | activation, % at 10 µM | 370,000 tested, 0.14% active; in the data active means activation above about 40%
NPR2 activator: GC-B (human) receptor activation. P20594. HEK293-GC-B cells, CNP EC30, cGMP TR-FRET; 0% at EC30 CNP, 100% saturating CNP. activation, % at 10 µM. 370,000 tested, 0.11% active. AID 1920062;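 active means activation at 10 µM reaching about 35% in either raw or pattern-adjusted values, limit read from the data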
Starred values were filed as active, the others as inactive.

COc1ccc(-c2cn3cccnc3n2)cc1NC(=O)CC(C)C was read as proKLK7 act 4, HIF act 0, GC-A act 1 and NPR2 activator -6.
`CC(=O)NN1C(=O)c2ccccc2NC1c1ccccc1O` (stereo not given) gave proKLK7 act -1, HIF act -2, GC-A act -2 and NPR2 activator -6.
For S=c1[nH]nc(-c2ccco2)n1/N=C/c1cccs1 the results were proKLK7 act 0, HIF act 58*, GC-A act 2 and NPR2 activator 1.
Cc1ccc(C(=O)Nc2ccc(CC(=O)O)cc2)o1 was read as proKLK7 act 0, HIF act -1, GC-A act -3 and NPR2 activator 8.
`O=C1C(=O)N(Cc2ccc(-c3ccccc3)cc2)c2ccc(OC(F)(F)F)cc21` gave GC-A act -22 and NPR2 activator -18.
For COc1cccc(C(=O)N/N=C(/c2ccccc2)c2ccccn2)c1 the results were proKLK7 act 0, HIF act 11*, GC-A act 1 and NPR2 activator 2.
COCCNC(=S)N(C)[C@H]1C[C@H]2c3[nH]c4c(-c5ccc6c(c5)OCO6)cccc4c3CCN2C[C@H]1[C@H](C)O was read as proKLK7 act 1, GC-A act -10 and NPR2 activator -2.
Screening CCOC(=O)N1CCC(N2C(=O)c3ccccc3C2Nc2ccc3c(c2)OCCO3)CC1 (stereo not given) returned proKLK7 act 1, HIF act 0, GC-A act 0 and NPR2 activator -2.
COC1=C[C@H](C(=O)NCc2ccc(Cl)cc2)C(C)C(c2ccccc2)CC1=O (stereo not given in full) was read as proKLK7 act 1, GC-A act -1 and NPR2 activator -6.
For Cc1c(Cl)ccc2sc(NC(=O)C3CC3)nc12 the results were proKLK7 act 0, HIF act 1, GC-A act 55* and NPR2 activator -7.
Screening O=C(NC1CCCc2c1cnn2-c1ccc(F)cc1F)c1cccs1 (stereo not given) returned GC-A act -1 and NPR2 activator 2.
`O=C(NCCCN1CCOCC1)c1cc(-c2ccc(F)cc2)nc2ccccc12` gave proKLK7 act 1, GC-A act 1 and NPR2 activator -4.
CN1CC=C2C(C#N)=C(N)C(C#N)(C#N)[C@H](c3ccoc3)[C@H]2C1 was read as HIF act 0.
CCN(C(=O)[C@H]1CC(=O)O[C@@H]1c1ccccc1)c1ccccc1 was read as proKLK7 act 0, GC-A act -4 and NPR2 activator 1.
COc1ccc(-c2nc3cnccn3c2Nc2ccc3c(c2)OCO3)cc1 was read as proKLK7 act 4, HIF act 1, GC-A act 52* and NPR2 activator 47*.
CC(C)c1ccc2oc(=O)cc(CN3CCOCC3)c2c1 was read as proKLK7 act 0, HIF act 40*, GC-A act 4 and NPR2 activator 1.
Screening CCCC(=O)NC(c1ccc(C(C)C)cc1)c1ccc2cccnc2c1O (stereo not given) returned proKLK7 act 0, HIF act 119*, GC-A act 6 and NPR2 activator 1.
For CNc1cccc(-c2ccc(C(C)=O)s2)n1 the results were proKLK7 act 1, GC-A act 4 and NPR2 activator 0.
`Cc1cccc(/C=N/NC(=O)c2ccc3c(c2)OCCO3)c1O` gave proKLK7 act -12, HIF act 28*, GC-A act -5 and NPR2 activator -10.
Screening Cc1ccc(C(=O)CCS(=O)(=O)c2ccc(Cl)cc2)cc1 returned proKLK7 act 0, HIF act 0, GC-A act 52* and NPR2 activator -10.
Screening CCCCSc1nc(C)cc(SCC(=O)N/N=C/c2cccc(OC)c2O)n1 returned proKLK7 act -2, HIF act 21*, GC-A act -20 and NPR2 activator -4.
O=C1C=CC(=O)N1CCCCCCCCCCN1C(=O)C=CC1=O was read as proKLK7 act -2, GC-A act 30 and NPR2 activator 44*.
`CC(=O)Nc1ccc(S(=O)(=O)Nc2cccc(-c3csc(C)n3)c2)cc1` gave proKLK7 act -1, HIF act 0, GC-A act -2 and NPR2 activator -2.
`CC(C)CC(=O)N1CCc2cc(S(=O)(=O)N(C)Cc3ccco3)ccc21` gave proKLK7 act 0, GC-A act -4 and NPR2 activator -5.
Screening Cc1ccc(-n2c(Cc3cccs3)nnc2SCc2ccc([N+](=O)[O-])cc2)cc1 returned proKLK7 act 1, GC-A act -16 and NPR2 activator -12.
`COc1ccc2ccc(=O)oc2c1` gave proKLK7 act -1, HIF act 0, GC-A act 0 and NPR2 activator 7.
`Cc1cnc(NC(=O)C2CC(=O)N(c3cccc(Cl)c3)C2)s1` (stereo not given) gave proKLK7 act 0, HIF act -1, GC-A act 14 and NPR2 activator 37*.
For COC(=O)[C@]12C[C@H](CC(=O)NCCCCc3ccccc3)C(=O)N(CCc3ccc(OC)c(OC)c3)C1=C[C@H](C1CCCC1)O[C@@H]2C the results were proKLK7 act 0, GC-A act -6 and NPR2 activator -3.
For Cc1ccc(Cn2cc(C(=O)c3ccc(F)cc3)c(=O)c3cc4c(cc32)OCCO4)cc1 the results were proKLK7 act 1, HIF act 0, GC-A act 28 and NPR2 activator 38*.
For O=C1OCCC1Sc1nnnn1-c1ccc(Cl)cc1 (stereo not given) the results were proKLK7 act 0, HIF act -2, GC-A act 65* and NPR2 activator 19.
CCCCC(=O)NC(c1cccs1)c1cc(Cl)c2cccnc2c1O (stereo not given) was read as proKLK7 act 0, HIF act 34*, GC-A act -2 and NPR2 activator -1.
For COc1ccc(C2CC(c3ccc(Cl)cc3)=NN2c2ccc(S(N)(=O)=O)cc2)cc1 (stereo not given) the results were proKLK7 act -228, GC-A act 10 and NPR2 activator 0.
FC(F)(F)c1cnc(N2CCN(C(=S)NCc3ccccc3)CC2)c(Cl)c1 was read as proKLK7 act 0, HIF act 45*, GC-A act 5 and NPR2 activator 1.
For COc1ccccc1-c1coc2cc(OC(=O)N3CCOCC3)ccc2c1=O the results were proKLK7 act 1, HIF act 2, GC-A act 3 and NPR2 activator 4.
COc1cccc(C2C3=C(N=c4s/c(=C\c5ccccc5O)c(=O)n42)c2ccccc2CC3)c1OC (stereo not given) was read as HIF act 616*.
CCn1c(Cc2cccs2)nnc1SCC(=O)c1ccc(Cl)cc1 was read as proKLK7 act 0, GC-A act 2 and NPR2 activator -2.
C/C(=N\OCc1nc2ccccc2c(=O)n1/N=C/c1cc([N+](=O)[O-])ccc1O)c1ccccc1 was read as proKLK7 act 0, HIF act 10*, GC-A act -3 and NPR2 activator 3.
CSCCCNC(=O)c1cn(C(C)c2ccccc2)nn1 (stereo not given) was read as proKLK7 act 0, GC-A act 2 and NPR2 activator 0.
O=C(NCc1nc2ccccc2[nH]1)c1c(F)c(F)c(F)c(F)c1F was read as proKLK7 act 0, HIF act 74*, GC-A act 4 and NPR2 activator 4.
